Source: PubChem BioAssay (NCATS)
Results filed as inconclusive are left out. Activity calls are given as the source filed them. Calls follow the shape of the dose curve; as a rule, active = well fitted curve in the direction sought with a large enough effect; inconclusive = small, poorly fitted or top-dose-only effect, or another doubt; inactive = no such curve, though single readings can be large; an effect the other way counts as inactive or inconclusive.

What was measured:
[1] = Quantitative High-Throughput drug screen in 47 multiple myeloma cell lines against the NCATS MIPE library collection: Karpas417_ECACC cell viability assay (AID 1918961); conditions: Karpas417 myeloma viability, CellTiter-Glo ATP luminescence, 48 h; viability (% of DMSO): at 45.8 µM (top of the series)
In short: (§1)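 Approved and investigational drugs from MIPE 4.0 were added by pin tool to 500 cells per well. After 48 hours at 37C, ATP-based CellTiter-Glo luminescence indicated remaining viability.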

[2] = Quantitative High-Throughput drug screen in 47 multiple myeloma cell lines against the NCATS MIPE library collection: KHM11_PLB cell viability assay (AID 1918962); also: nearly all actives have a fitted effect of over 35% in size
In short: (§2)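 Viability readout: CellTiter-Glo luminescence following 5 min room-temperature incubation with reagent. Prior exposure: 48 h, 37C, humidified 5% CO2, 500 cells per well.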

[3] = Quantitative High-Throughput drug screen in 47 multiple myeloma cell lines against the NCATS MIPE library collection: JIM3_ECACC cell viability assay (AID 1918963; also: nearly all actives have a fitted effect of over 35% in size)
In short: as §2

[4] = Quantitative High-Throughput drug screen in 47 multiple myeloma cell lines against the NCATS MIPE library collection: INA6_PLB cell viability assay (AID 1918965; also: nearly all actives have a fitted effect of over 55% in size)
In short: as §1

[5] = Quantitative High-Throughput drug screen in 47 multiple myeloma cell lines against the NCATS MIPE library collection: JJN3_DSMZ cell viability assay (AID 1918966; also: nearly all actives have a fitted effect of over 50% in size)
In short: (§3)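 Relative luminescence from CellTiter-Glo served as the viability signal, referenced to DMSO-treated (100%) and cell-free medium (0%) controls. Treatment lasted 48 hours at 37C with 500 cells per well.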

[6] = Quantitative High-Throughput drug screen in 47 multiple myeloma cell lines against the NCATS MIPE library collection: H1112_PLB cell viability assay (AID 1918967; also: nearly all actives have a fitted effect of over 30% in size)
In short: as §3

[7] = Quantitative High-Throughput drug screen in 47 multiple myeloma cell lines against the NCATS MIPE library collection: KMS12BM_JCRB cell viability assay (AID 1918971); also: nearly all actives have a fitted effect of over 35% in size
In short: (§4)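 Steps: seed 500 cells per well; pin-transfer MIPE 4.0 library; incubate 48 h at 37C, 5% CO2, humidified; add CellTiter-Glo, 5 min room temperature; read luminescence.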

[8] = Quantitative High-Throughput drug screen in 47 multiple myeloma cell lines against the NCATS MIPE library collection: KMS12PE_JCRB cell viability assay (AID 1918972); also: nearly all actives have a fitted effect of over 30% in size
In short: as §1

[9] = Quantitative High-Throughput drug screen in 47 multiple myeloma cell lines against the NCATS MIPE library collection: KMS26_JCRB cell viability assay (AID 1918975); also: nearly all actives have a fitted effect of over 45% in size
In short: as §4

[10] = Quantitative High-Throughput drug screen in 47 multiple myeloma cell lines against the NCATS MIPE library collection: MMM1_PLB cell viability assay (AID 1918976); also: nearly all actives have a fitted effect of over 35% in size
In short: (§5)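 MIPE 4.0 approved/investigational drugs; 500 cells/well; 48 h 37 °C humidified 5% CO2; CTG luminescence readout; DMSO = 100%, media = 0% viability.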

[11] = Quantitative High-Throughput drug screen in 47 multiple myeloma cell lines against the NCATS MIPE library collection: MOLP8_DSMZ cell viability assay (AID 1918977); also: nearly all actives have a fitted effect of over 45% in size
In short: as §5

[12] = Quantitative High-Throughput drug screen in 47 multiple myeloma cell lines against the NCATS MIPE library collection: NCIH929_DSMZ cell viability assay (AID 1918978); also: nearly all actives have a fitted effect of over 35% in size
In short: as §5

[13] = Quantitative High-Throughput drug screen in 47 multiple myeloma cell lines against the NCATS MIPE library collection: OCIMY1_PLB cell viability assay (AID 1918979); also: nearly all actives have a fitted effect of over 35% in size
In short: as §5

[14] = Quantitative High-Throughput drug screen in 47 multiple myeloma cell lines against the NCATS MIPE library collection: MM1S_ATCC cell viability assay (AID 1918980); also: nearly all actives have a fitted effect of over 45% in size
In short: as §5

[15] = Quantitative High-Throughput drug screen in 47 multiple myeloma cell lines against the NCATS MIPE library collection: JIM1_ECACC cell viability assay (AID 1918964)
In short: as §3

[16] = Quantitative High-Throughput drug screen in 47 multiple myeloma cell lines against the NCATS MIPE library collection: Karpas25_ECACC cell viability assay (AID 1918968; also: nearly all actives have a fitted effect of over 35% in size)
In short: as §3

[17] = Quantitative High-Throughput drug screen in 47 multiple myeloma cell lines against the NCATS MIPE library collection: KMS27_JCRB cell viability assay (AID 1918970); conditions: KMS27 myeloma cells, CellTiter-Glo ATP viability, 48 h; viability (% of DMSO): at 45.8 µM (top of the series); also: nearly all actives have a fitted effect of over 30% in size
In short: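 KMS27_JCRB myeloma cells, 500 per well, exposed 48 h at 37 C, 5% CO2 to MIPE 4.0 compounds. Viability from ATP by CellTiter-Glo luminescence, normalized to DMSO (100%) and medium-only (0%) wells.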

[18] = Quantitative High-Throughput drug screen in 47 multiple myeloma cell lines against the NCATS MIPE library collection: KMS20_JCRB cell viability assay (AID 1918973); also: nearly all actives have a fitted effect of over 45% in size
In short: as §3

[19] = Quantitative High-Throughput drug screen in 47 multiple myeloma cell lines against the NCATS MIPE library collection: KMS21BM_JCRB cell viability assay (AID 1918974); conditions: ATP luminescence, 48 h; viability: at 45.8 µM (top of the series)
In short: as §3

Measured: Potency
Potency is read from the fitted curve at half-maximal effect.

Clc1ccc(C2(c3ccc(-c4cn[nH]c4)cc3)CCNCC2)cc1
active: [1] 6.62 µM | [2] 11.8 µM | [3] 26.4 µM | [4] 5.9 µM | [5] 20.9 µM | [6] 16.6 µM | [7] 23.5 µM | [8] 23.5 µM | [9] 20.9 µM | [10] 1.48 µM | [11] 20.9 µM | [12] 2.96 µM | [13] 23.5 µM | [14] 14.8 µM

NS(=O)(=O)c1cc(Cl)c(Cl)c(S(N)(=O)=O)c1
active: [10] 18.7 µM
inactive: [1] | [2] | [3] | [15] | [4] | [5] | [6] | [16] | [17] | [8] | [9] | [11] | [12] | [13] | [14]

C[C@@H](N)c1ccc(C(=O)Nc2ccnc3[nH]ccc23)cc1
active: [2] 20.9 µM | [3] 20.9 µM | [15] 13.2 µM | [4] 20.9 µM | [5] 20.9 µM | [6] 23.5 µM | [17] 18.7 µM | [18] 18.7 µM | [11] 16.6 µM | [14] 18.7 µM

O=C(O)CCNc1cc(N2CCc3ccccc3CC2)nc(-c2ccccn2)n1
active: [4] 16.6 µM | [16] 16.6 µM | [7] 0.0372 µM
inactive: [1] | [2] | [6] | [8] | [9] | [12] | [13]

C[C@@H](O)[C@H]1C(=O)N2C(C(=O)OCOC(=O)C(C)(C)C)=C(SC3CN(C4=NCCS4)C3)[C@H](C)[C@H]12
active: [5] 16.6 µM
inactive: [2] | [3] | [15] | [6] | [7] | [11] | [12]

N#Cc1c(N(CC(=O)O)CC(=O)O)sc(C(=O)O)c1CC(=O)O
inactive: [1] | [2]
active: [15] 5.9 µM | [4] 14.8 µM | [16] 18.7 µM | [12] 26.4 µM

COc1ccc(-c2cc3nccn3c(Nc3ncccc3C(N)=O)n2)cc1OC
active: [1] 0.166 µM | [2] 0.833 µM | [3] 1.05 µM | [15] 0.372 µM | [4] 0.187 µM | [6] 5.9 µM | [16] 1.48 µM | [18] 0.418 µM | [10] 10.5 µM | [11] 3.72 µM | [12] 0.935 µM | [14] 14.8 µM
inactive: [13]

C[C@@]1(c2cc(-c3cncnc3)c(F)cc2F)CCSC(N)=N1
active: [1] 0.0833 µM | [2] 3.32 µM | [3] 23.5 µM | [18] 9.35 µM | [12] 2.96 µM
inactive: [7] | [9] | [13]

CC1(COc2ccc3c(c2)ncn3-c2ccc3cccc(N4CCC(N)CC4)c3n2)COC1
active: [1] 1.18 µM | [2] 0.0148 µM | [3] 0.0118 µM | [5] 0.418 µM | [6] 0.0083 µM | [7] 11.8 µM | [9] 14.8 µM | [10] 1.48 µM | [13] 1.48 µM

CCOC(=O)N1CCN([N+]([O-])=NOc2cc(ON=[N+]([O-])N3CCN(C(=O)OCC)CC3)c([N+](=O)[O-])cc2[N+](=O)[O-])CC1
active: [2] 6.62 µM | [3] 9.35 µM | [4] 2.35 µM | [5] 2.96 µM | [6] 5.9 µM | [7] 5.26 µM | [18] 2.64 µM | [9] 2.35 µM | [10] 6.62 µM | [12] 2.64 µM | [13] 7.43 µM | [14] 9.35 µM
inactive: [15] | [8]

CCn1c(-c2nonc2N)nc2cncc(CNC3CCNCC3)c21
active: [2] 2.64 µM | [3] 2.96 µM | [4] 5.9 µM | [5] 5.26 µM | [6] 5.26 µM | [16] 8.33 µM | [17] 2.09 µM | [8] 1.05 µM | [10] 8.33 µM | [11] 14.8 µM | [14] 14.8 µM
inactive: [7]

CC(C)n1c(C=C[C@H](O)C[C@H](O)CC(=O)O)c(-c2ccc(F)cc2)c2ccccc21
active: [2] 14.8 µM | [3] 16.6 µM | [15] 7.43 µM | [4] 10.5 µM | [6] 16.6 µM | [16] 14.8 µM | [17] 3.72 µM | [8] 3.32 µM | [18] 20.9 µM | [19] 29.6 µM | [12] 13.2 µM
inactive: [5] | [13]

CC1CNc2c(cccc2S(=O)(=O)N[C@@H](CCCN=C(N)N)C(=O)N2CC[C@@H](C)C[C@@H]2C(=O)O)C1 (stereo partly drawn)
active: [17] 14.8 µM | [14] 7.43 µM
inactive: [2] | [3] | [4] | [5] | [6] | [16] | [9] | [13]
